In PubChem BioAssay AID1159580 (chemical genetic matrix, 2015):
Hit rate of the full screen: of about 5,500 compounds, about 2,000 (36%) were called active. Not shown: some 18% with an inconclusive outcome. Rule as the data show it: active = normalized growth mostly below about 0.91 (no sharp cut-off); inconclusive = no clear call, values can overlap the other calls; inactive = mostly above about 0.92. The list shows a part of the results.

Assay: chemical genetic growth profiling, strain panel (AID 1159580);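 also: tested at 20 µM; growth read once vehicle control cultures reached saturation at 30 °C; 1 = growth at the plate median or of vehicle wells; lower values mean less growth of the strain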
Settings: growth OD

Measured: normalized growth

NC(=NCCCCCCN=C(N)N=C(N)Nc1ccc(Cl)cc1)N=C(N)Nc1ccc(Cl)cc1
active: S. cerevisiae deletion strains, locus YJR075W, strain HOC1, hits give low values 0.0644 | S. cerevisiae deletion strains, locus YKL009W, strain mrt4, hits give low values 0.478 | S. cerevisiae deletion strains, locus YKL085W, strain MDH1 (second series), hits give low values 0.906 | S. cerevisiae deletion strains, locus YKL085W, strain MDH1, hits give low values 0.906 | S. cerevisiae deletion strains, locus YKL160W, strain elf1, hits give low values 0.0627 | S. cerevisiae deletion strains, locus YKL190W, strain CNB1, hits give low values 0.0461 | S. cerevisiae deletion strains, locus YKR001C, strain vps1, hits give low values 0.0656 | S. cerevisiae deletion strains, locus YKR026C, strain gcn3, hits give low values 0.0624 | S. cerevisiae deletion strains, locus YKR091W, strain srl3, hits give low values 0.0577 | S. cerevisiae deletion strains, locus YLL001W, strain dnm1, hits give low values 0.0629 | S. cerevisiae deletion strains, locus YLL026W, hits give low values 0.0551 | S. cerevisiae deletion strains, locus YLL041C, strain sdh2, hits give low values 0.0558 | S. cerevisiae deletion strains, locus YLR027C, strain aat2, hits give low values 0.0552 | S. cerevisiae deletion strains, locus YLR039C, strain RIC1, hits give low values 0.0768 | S. cerevisiae deletion strains, locus YLR058C, strain SHM2, hits give low values 0.0478 | S. cerevisiae deletion strains, locus YLR102C, strain apc9, hits give low values 0.0634 | S. cerevisiae deletion strains, locus YLR113W, strain HOG1, hits give low values 0.126 | S. cerevisiae deletion strains, locus YLR221C, strain rsa3, hits give low values 0.058 | S. cerevisiae deletion strains, locus YLR258W, strain gsy2, hits give low values 0.0585 | S. cerevisiae deletion strains, locus YLR262C, strain YPT6 (second series), hits give low values 0.0721 | S. cerevisiae deletion strains, locus YLR262C, strain YPT6, hits give low values 0.0923 | S. cerevisiae deletion strains, locus YLR268W, strain sec22, hits give low values 0.0678 | S. cerevisiae deletion strains, locus YLR320W, strain mms22, hits give low values 0.0755 | S. cerevisiae deletion strains, locus YLR330W, strain CHS5, hits give low values 0.0516 | S. cerevisiae deletion strains, locus YLR342W, strain FKS1 (second series), hits give low values 0.0692 | S. cerevisiae deletion strains, locus YLR342W, strain FKS1, hits give low values 0.063 | S. cerevisiae deletion strains, locus YLR357W, strain rsc2, hits give low values 0.116 | S. cerevisiae deletion strains, locus YLR370C, strain arc18, hits give low values 0.0607 | S. cerevisiae deletion strains, locus YLR371W, strain rom2, hits give low values 0.0627 | S. cerevisiae deletion strains, locus YLR384C, strain iki3, hits give low values 0.057 | S. cerevisiae deletion strains, locus YLR418C, strain cdc73, hits give low values 0.0991 | S. cerevisiae deletion strains, locus YML016C, strain PPZ1, hits give low values 0.0482 | S. cerevisiae deletion strains, locus YML032C, strain rad52, hits give low values 0.0699 | S. cerevisiae deletion strains, locus YML120C, strain ndi1, hits give low values 0.0569 | S. cerevisiae deletion strains, locus YML124C, strain tub3, hits give low values 0.0596 | S. cerevisiae deletion strains, locus YMR058W, strain fet3, hits give low values 0.0607 | S. cerevisiae deletion strains, locus YMR078C, strain ctf18, hits give low values 0.071 | S. cerevisiae deletion strains, locus YMR125W, strain sto1, hits give low values 0.0789 | S. cerevisiae deletion strains, locus YMR129W, hits give low values 0.0564 | S. cerevisiae deletion strains, locus YMR205C, strain PFK2, hits give low values 0.0855 | S. cerevisiae deletion strains, locus YMR223W, strain ubp8, hits give low values 0.0651 | S. cerevisiae deletion strains, locus YMR231W, strain pep5, hits give low values 0.064 | S. cerevisiae deletion strains, locus YMR263W, strain SAP30, hits give low values 0.0566 | S. cerevisiae deletion strains, locus YMR307W, strain GAS1, hits give low values 0.0969 | S. cerevisiae deletion strains, locus YNL067W, strain RPL9B, hits give low values 0.0509 | S. cerevisiae deletion strains, locus YNL071W, strain lat1, hits give low values 0.0604 | S. cerevisiae deletion strains, locus YNL128W, strain TEP1, hits give low values 0.0651 | S. cerevisiae deletion strains, locus YNL153C, strain GIM3, hits give low values 0.0505 | S. cerevisiae deletion strains, locus YNL183C, strain NPR1, hits give low values 0.139 | S. cerevisiae deletion strains, locus YNL209W, strain ssb2, hits give low values 0.057 | S. cerevisiae deletion strains, locus YNL233W, strain BNI4, hits give low values 0.0552 | S. cerevisiae deletion strains, locus YNL248C, strain rpa49, hits give low values 0.075 | S. cerevisiae deletion strains, locus YNL271C, strain bni1, hits give low values 0.607 | S. cerevisiae deletion strains, locus YNL298W, strain CLA4, hits give low values 0.0653 | S. cerevisiae deletion strains, locus YNL307C, strain MCK1, hits give low values 0.0676 | S. cerevisiae deletion strains, locus YNL322C, strain KRE1 (second series), hits give low values 0.0655 | S. cerevisiae deletion strains, locus YNL322C, strain KRE1, hits give low values 0.0467 | S. cerevisiae deletion strains, locus YNR049C, strain mso1, hits give low values 0.0617 | S. cerevisiae deletion strains, locus YNR052C, strain pop2, hits give low values 0.0607 | S. cerevisiae deletion strains, locus YOL006C, strain TOP1, hits give low values 0.107 | S. cerevisiae deletion strains, locus YOL012C, strain htz1 0.183 | S. cerevisiae deletion strains, locus YOL147C, strain pex11, hits give low values 0.0595 | S. cerevisiae deletion strains, locus YOR001W, strain rrp6, hits give low values 0.0681 | S. cerevisiae deletion strains, locus YOR061W, strain CKA2, hits give low values 0.0471 | S. cerevisiae deletion strains, locus YOR069W, strain VPS5, hits give low values 0.0468 | S. cerevisiae deletion strains, locus YOR070C, strain gyp1, hits give low values 0.0572 | S. cerevisiae deletion strains, locus YOR080W, strain dia2, hits give low values 0.0623 | S. cerevisiae deletion strains, locus YOR083W, strain WHI5, hits give low values 0.0615 | S. cerevisiae deletion strains, locus YOR106W, strain vam3, hits give low values 0.0675 | S. cerevisiae deletion strains, locus YOR136W, strain idh2, hits give low values 0.0708 | S. cerevisiae deletion strains, locus YOR144C, strain elg1, hits give low values 0.0593 | S. cerevisiae deletion strains, locus YOR184W, strain ser1, hits give low values 0.0744 | S. cerevisiae deletion strains, locus YOR231W, strain MKK1, hits give low values 0.0973 | S. cerevisiae deletion strains, locus YOR265W, strain rbl2, hits give low values 0.0543 | S. cerevisiae deletion strains, locus YOR270C, strain vph1, hits give low values 0.107 | S. cerevisiae deletion strains, locus YOR290C, strain snf2, hits give low values 0.0655 | S. cerevisiae deletion strains, locus YOR316C, strain cot1, hits give low values 0.0609 | S. cerevisiae deletion strains, locus YPL051W, strain arl3, hits give low values 0.0612 | S. cerevisiae deletion strains, locus YPL055C, strain LGE1, hits give low values 0.0688 | S. cerevisiae deletion strains, locus YPL078C, strain atp4, hits give low values 0.0665 | S. cerevisiae deletion strains, locus YPL106C, strain sse1, hits give low values 0.0968 | S. cerevisiae deletion strains, locus YPL240C, strain hsp82, hits give low values 0.0556 | S. cerevisiae deletion strains, locus YPL241C, strain CIN2, hits give low values 0.0486 | S. cerevisiae deletion strains, locus YPL256C, strain CLN2, hits give low values 0.124 | S. cerevisiae deletion strains, locus YPR119W, strain clb2, hits give low values 0.0667 | S. cerevisiae deletion strains, locus YPR163C, strain tif3, hits give low values 0.0696 | S. cerevisiae deletion strains, locus YPR167C, strain met16, hits give low values 0.0625 | S. cerevisiae deletion strains, strain wtn01, hits give low values 0.0592 | S. cerevisiae strains, strain wild type, hits give low values 0.0489
inactive: S. cerevisiae deletion strains, locus YKL068W, hits give low values 0.977 | S. cerevisiae deletion strains, locus YNL250W, strain rad50, hits give low values 0.909 | S. cerevisiae deletion strains, locus YPR141C, strain kar3, hits give low values 1.01
